# A selection: hits, their analogues and other compounds. The true share with any hit is near 6.3%.
# RORg inh: blocks mouse ROR gamma transcriptional activity; P51450; Drosophila S2 Gal4-RORgamma UAS-luciferase reporter, 20 h; Potency, µM (top dose mostly 53.6 µM), inactives show at the top dose activity change, negative = inhibition, actives largely listed as inhibitors; 5.4% of 310,000 active; AID 2551; note: % is set by controls: 0 for no effect and ±100 for the full control effect; nearly all actives have a fitted effect of over 60% in size
# Target sequence (P51450 whole entry, looked up, the tested form may be a part): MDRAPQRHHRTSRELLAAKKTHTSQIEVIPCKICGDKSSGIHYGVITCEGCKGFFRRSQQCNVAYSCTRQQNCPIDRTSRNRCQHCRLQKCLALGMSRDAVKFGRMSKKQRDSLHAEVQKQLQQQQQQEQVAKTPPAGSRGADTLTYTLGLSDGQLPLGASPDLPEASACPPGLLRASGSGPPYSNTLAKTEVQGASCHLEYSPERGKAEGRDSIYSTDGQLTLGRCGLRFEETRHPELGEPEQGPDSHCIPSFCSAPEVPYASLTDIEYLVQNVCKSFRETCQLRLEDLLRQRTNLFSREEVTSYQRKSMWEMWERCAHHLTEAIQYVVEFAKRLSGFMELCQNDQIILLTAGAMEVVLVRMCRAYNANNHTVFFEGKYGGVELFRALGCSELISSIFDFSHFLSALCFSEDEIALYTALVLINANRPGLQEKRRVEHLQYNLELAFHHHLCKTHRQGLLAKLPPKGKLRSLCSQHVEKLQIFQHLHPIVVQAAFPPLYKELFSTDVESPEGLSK
#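 Using a luciferase readout, inhibitors were identified by reduced reporter activity in Drosophila cells coexpressing a copper-inducible Gal4–ROR gamma fusion and UAS-driven Photinus luciferase, incubated 20 hr after 700 uM copper sulfate.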
# HepG2 tox: HepG2 cytotoxicity, counter-screen for TGF-b inhibitors; HepG2 CAGA-GFP viability, ATP luminescence, 18 h; Potency, µM (doses to about 46.1 µM), for the others: top-dose activity change, negative = cytotoxicity, most hits filed as cytotoxic; 0.76% of 410,000 active; AID 588856
#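 HepG2 CAGA-GFP cells (1000/well, DMEM with 1% FBS) received compound, then TGF-beta at 500 pg/mL final, and were incubated 18 hours at 37 degrees C. Viability was read by CellTiter-Glo luminescence. Media-only wells were set as complete cell-killing and DMSO as no toxicity.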
# ATXN2 expr inh: ATXN2 expression inhibition; HEK-293 ATXN2-luciferase reporter, luminescence, 24 h; 0.72% of 360,000 active; Potency, µM (highest dose often 57 µM), for the others: at the highest dose activity change, negative = inhibition, hits mostly inhibitors; note: % is set by controls: 0 for no effect and ±100 for the full control effect; nearly all actives have a fitted effect of over 55% in size
#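 qHTS (up to 57 uM final) was run with 24 h compound exposure of reporter cells at 37 °C. Each well was multiplexed: SteadyGlo luminescence measured ATXN2-luciferase expression after a fluorogenic Gly-Phe-AFC viability readout (25 uM final).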
# TGFb inhibitor: blocks TGF-b signaling. 1.2% of 410,000 active. HepG2 CAGA-GFP TGF-b/SMAD3 reporter, GFP fluorescence, 18 h; TGF-beta stimulated, 500 pg/mL final. Potency, µM (top dose mostly 46.1 µM), for inactives: at the top dose activity, negative = inhibition, actives largely listed as inhibitors; note: % is set by controls: 0 for no effect and ±100 for the full control effect; nearly all actives have a fitted effect of over 65% in size
#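 Inhibition was scored as loss of TGF-beta-induced (500 pg/mL final, 18 hours, 37 degrees C) GFP in HEPG2 cells carrying a CAGA-GFP reporter, in DMEM with 1% FBS. Well GFP was summed per cell; Activity was normalised to unstimulated and stimulated DMSO wells, then concentration-response fitting.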
# ATXN viability: viability counter-screen for ATXN expression inhibitors | Potency, µM (highest dose often 56.7 µM), most hits filed as cytotoxic | 0.49% of 400,000 active | S2 cells (HEK-293 line with an ATXN2-luciferase reporter) viability, CellTiter-Fluor protease fluorescence, 24 h; note: nearly all actives have a fitted effect of over 40% in size
# Gal4-VP16 FLuc: inhibits Gal4-VP16 luciferase reporter, ROR gamma counter-screen | Drosophila S2 Gal4-VP16 UAS-luciferase, luminescence, 20 h | Potency, µM (series often up to 53.6 µM), for inactives: at the highest dose activity, negative = inhibition, actives largely listed as inhibitors | 3.5% of 310,000 active;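 note: Gal4-VP16 expression switched on by copper sulfate through the metallothionein promoter; % is set by controls: 0 for no effect and ±100 for the full control effect; nearly all actives have a fitted effect of over 50% in size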
# Starred values were filed as active, the others as inactive; i = inactive; ? = inconclusive; nt = not tested or not shown; ! = repeats disagree; [ ] = another dose, or the depositor's remark. Calls come from the whole dose curve; as a rule, active = well fitted curve in the direction sought with a large enough effect; inconclusive = small, poorly fitted or top-dose-only effect, or another doubt; inactive = no such curve, though single readings can be large; an effect the other way counts as inactive or inconclusive. Potency is the fitted concentration of half-maximal effect.
SMILES,RORg inh,HepG2 tox,ATXN2 expr inh,TGFb inhibitor,ATXN viability,Gal4-VP16 FLuc
CN1C(=O)c2ccccc2Sc2ccc(NC(=O)Cc3c(F)cccc3Cl)cc21,nt,-56.9%,0.0%,10µM*,?,nt
COc1ccc(C(=O)/C=C/c2ccccc2)c(O)c1,-42.8%,-56.1%,-29.9%,?,?,-4.0%
CCOC(=O)C1CCCN(S(=O)(=O)c2ccc(N3CCCCS3(=O)=O)cc2)C1 (configuration not stated),nt,-1.0%,10.1%,-14.3%,i,nt
Oc1cc2cc(CCN3CCN(c4nsc5ccccc45)CC3)c(Cl)cc2[nH]1,?,nt,nt,nt,nt,1.6%
CCN1CCN(CCCNC(=O)c2ccc3c(c2)NC(=O)c2ccccc2S3)CC1,-26.9%,-13.8%,-5.2%,-2.9%,i,-1.3%
Clc1ccc(CSc2nnc(Cn3cnc4ccccc43)o2)cc1,5.9%,-24.2%,-32.3%,-12.6%,i,15.8µM*
CCOc1ccccc1NC(=S)Nn1cnnc1,-33.6%,7.0%,1.8%,0.4%,i,-14.8%
COc1cc(C(C(=O)NC2CCCC2)N(C(=O)c2snc(C(N)=O)c2N)c2ccccc2)cc(OC)c1OC (configuration not stated),-10.4%,-8.5%,-6.5%,14.1%,i,-15.7%
S=c1[nH]nc(COc2ccccc2)n1/N=C/c1cccs1,?,8.9%,-7.1%,-1.2%,i,7.08µM*
COc1ccc(/C=C/c2nc3ccccc3n2Cc2ccc(OC)c(OC)c2)cc1,12.6µM*,-8.3%,nt,-20.7%,?,?
Nc1c(Cl)ncnc1N/N=C/c1ccnc2ccccc12,-28.2%,9.3%,10.4%,6.1%,?,3.1%
COc1cc2c(cc1OC)CN(c1nc(CN3CCOCC3)nc3sc4c(c13)CCCC4)CC2,14.1µM*,-21.3%,-24.3%,-21.8%,?,?
CCOC(=O)CC(=O)CSc1nc2ccsc2c(=O)n1Cc1ccccc1,nt,12.5%,nt,8.7%,nt,nt
CN1C(=O)NC(c2cccc(F)c2)C2=C1CC(C)(C)CC2=O (configuration not stated),-19.5%,1.6%,7.7%,0.9%,i,-7.2%
CC1CC(C)(C)NC(=S)N1CC(=O)NCc1ccc(F)cc1 (configuration not stated),-13.4%,-28.6%,-1.4%,-8.5%,i,-18.2%
NC(=S)NNc1c(F)c(F)c(F)c(F)c1F,12.6µM*,4.9%,-12.7%,-2.1%,i,?
CSCC[C@H](NC(=O)OC(C)(C)C)c1nnc(SCC=C(C)C)o1,11.2µM*,-37.1%,2.6%,0.0%,i,-20.4%
O=C(NC(=S)N(Cc1ccccc1)Cc1ccccc1)c1ccccc1F,0.251µM*,-6.8%,-25.1%,?,i,0.708µM*
COc1cccc(C(=O)Nc2ccccc2N2CCCC2)c1,7.9%,2.4%,-5.7%,?,i,0.5%
Cc1ccc2nc(NC(=O)c3ccc(N4C(=O)CCC4=O)cc3)sc2c1,2.6%,12.3%,13.4%,1.3%,i,-3.2%
CCOC(=O)N1CCN(S(=O)(=O)c2ccc(C(=O)NNc3nc4c(C)cc(C)cc4s3)cc2)CC1,14.1µM*,-7.0%,?,-17.0%,i,20µM*
Cc1cc(C(=O)COC(=O)Cc2n[nH]c(=O)c3ccccc23)c(C)n1-c1ccc2c(c1)OCO2,-18.9%,-13.6%,-21.1%,-17.6%,?,17.8µM*
O=C(c1ccc2nc(N3CCOCC3)sc2c1)N1CCC(Cc2ccccc2)CC1,?,-33.4%,-5.7%,-23.2%,i,0.224µM*
CCC1CCCCN1C(=O)COc1c(Br)cc(Br)c2cccnc12 (configuration not stated),12.6µM*,-23.4%,-26.6%,-3.6%,i,?
CCOC(=O)C1CCN(C(=O)c2ccc(S(=O)(=O)Nc3ccccc3Cl)cc2)CC1,nt,-4.3%,-13.0%,-9.1%,i,nt
COc1ccccc1-c1nc2cc(Cl)ccc2c(=O)n1O,?,8.3%,-34.7%,8.3%,?,2.51µM*

# Compound activity deposited in PubChem by National Center for Advancing Translational Sciences (NCATS).
